# Data reported in PubChem BioAssay.
# “And” between values parts separate entries of the source, which are not always exact repeats. Equal entries are not always repeated. Inconclusive results are not listed. For part of these data: Potency and affinity values are given separately. The source made the active and inactive calls.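 The calls were made as follows, unless noted: active = normalized viability below 100% at a tested concentration; inactive = the rest.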
# Legend:
# [1] = polyglutamine-triggered caspase-3 activation inhibitors, cell-based (AID 1583); conditions: polyglutamine-induced caspase-3 activation, cell assay; stronger effect = higher value;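 tested at 10 µM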
# [2] = suppressors of polyQ aggregation in yeast, 75Q-TubU reporter (AID 1593); conditions: Yeast 75Q polyglutamine aggregation reporter
# [3] = rescue of polyQ-huntingtin neuronal dysfunction in worms, whole organism, C. elegans mechanosensory neurons, N-terminal huntingtin (AID 1599); conditions: touch response, stronger effect = higher value
# [4] = inhibitors of mitochondrial cytochrome c release, biochemical, purified mitochondria (AID 1603); conditions: stronger effect = lower value;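 also: mouse liver mitochondria challenged with calcium chloride; signal normalized to the plate average as 100%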
# [5] = inhibitors of polyQ protein aggregation (AID 1604); conditions: polyglutamine-induced protein aggregation inhibition assay; stronger effect = higher value; tested at 2.5 µM
# [6] = enhancers of glutamate uptake in motor neurons, MN-1 cell line (AID 1612); conditions: MN-1 motor neuron cells, stronger effect = higher value;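 also: tested at 1 µM final; 0% = mean of DMSO vehicle wells on each plate; positive means more glutamate uptake than control and negative means less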
# [7] = reducers of polyQ inclusions in PC12 cells, cell-based, NGF-treated PC12, GFPQ80 (AID 1614); conditions: PC12 NGF-treated GFP-polyQ80 inclusion reduction;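 also: lower means fewer inclusions and 0 means no inclusions at all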
# [8] = suppressors of polyglutamine aggregation in yeast, 75Q-TubH (AID 1616); conditions: S. cerevisiae 75Q-TubH polyglutamine aggregation suppression; stronger effect = higher value
# [9] = liver-stage malaria parasite growth inhibition, primary screen, cell-based, HepG2, luciferase luminescence, HepG2 viability (AID 624349; in the data active = parasite load remaining mostly below about 12%, no sharp cut-off; inactive = mostly above about 10%;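 also: 100% = mean of DMSO negative control wells on the same plate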); conditions: P. berghei liver stage in HepG2, luciferase luminescence, concentration not given here; parasite load remaining: stronger effect = lower value; viability: measured here: HepG2 viability without parasites
# [10] = target: 6-phosphogluconate dehydrogenase, decarboxylating (Homo sapiens) (UniProt P52209); assay: 6PGD enzyme inhibitors, primary screen, biochemical, human, recombinant enzyme, NADPH absorbance (AID 1159550;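 active = at least 20% inhibition of 6-phosphogluconate dehydrogenase activity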); conditions: recombinant 6PGD, NADPH absorbance 341 nm; at 10 µM; stronger effect = higher value
# Chain of 6-phosphogluconate dehydrogenase, decarboxylating (Homo sapiens) (P52209 whole entry, looked up): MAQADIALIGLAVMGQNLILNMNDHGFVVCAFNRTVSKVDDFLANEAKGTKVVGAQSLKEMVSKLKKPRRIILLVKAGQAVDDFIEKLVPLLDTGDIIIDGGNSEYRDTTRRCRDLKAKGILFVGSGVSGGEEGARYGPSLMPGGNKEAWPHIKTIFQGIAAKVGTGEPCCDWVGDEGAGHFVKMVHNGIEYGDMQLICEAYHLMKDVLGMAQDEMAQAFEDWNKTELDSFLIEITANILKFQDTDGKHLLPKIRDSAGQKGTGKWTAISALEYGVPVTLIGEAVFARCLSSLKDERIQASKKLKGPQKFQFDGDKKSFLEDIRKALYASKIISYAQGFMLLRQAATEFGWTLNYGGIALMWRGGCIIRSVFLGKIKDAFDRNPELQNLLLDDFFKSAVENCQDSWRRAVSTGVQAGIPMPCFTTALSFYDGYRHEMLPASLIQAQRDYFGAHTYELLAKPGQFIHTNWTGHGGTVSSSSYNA
# [11] = differential killing of epithelial or mesenchymal cells, primary screen, imaging, PC-3E GFP, TEM4-18 mCherry, co-culture (AID 1345086;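 active = compounds killing one labelled cell type while sparing the other, by normalised counts and ratio limits, not self-fluorescent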;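 as to all read-outs here: cells exposed to compound for 72 h before imaging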;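 as to red/green cell ratio (normalised): normalised mesenchymal count divided by normalised epithelial count so high means epithelial killing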); conditions: imaging cell counts, at 1 µM; for red/green cell ratio (normalised): actives lie on both sides, counts scaled to control wells, 1 = unselective
# [12] = sensitizers of A549 cells to miR-34 induction, primary screen, imaging, A549 dox-inducible miR-34, nuclei and caspase counts (AID 1347080;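 active = compounds whose cell count with miR-34 switched on is under 0.7 times the count with it off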); conditions: A549 miR-34 inducible, Hoechst nuclei count, 48 h
# [13] = survival rescue of mitochondrial mutant cells in low glucose, primary screen, MELAS cybrids, Rieske KO mouse fibroblasts, CellTiter-Glo (AID 1508586;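 active = mean z-score across replicates of 1.96 or higher in either the MELAS or the Rieske mutant cell line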;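 also: z relative to plate mean and SD of compound and empty wells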)
# [14] = target: NAD(+) hydrolase SARM1 (Homo sapiens) (UniProt Q6SZW1); assay: SARM1 TIR NADase inhibitors, cell lysate, NAD-Glo luminescence (AID 1508614;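 active = compound whose remaining NAD level is above about 45 nM, limit read from the data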;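 also: higher remaining NAD means stronger inhibition of SARM1 NADase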); conditions: SAM-TIR HEK293T lysate NADase, at 1 µM, stronger effect = higher value
# Chain of NAD(+) hydrolase SARM1 (Homo sapiens) (Q6SZW1 whole entry, looked up, the tested form may be a part): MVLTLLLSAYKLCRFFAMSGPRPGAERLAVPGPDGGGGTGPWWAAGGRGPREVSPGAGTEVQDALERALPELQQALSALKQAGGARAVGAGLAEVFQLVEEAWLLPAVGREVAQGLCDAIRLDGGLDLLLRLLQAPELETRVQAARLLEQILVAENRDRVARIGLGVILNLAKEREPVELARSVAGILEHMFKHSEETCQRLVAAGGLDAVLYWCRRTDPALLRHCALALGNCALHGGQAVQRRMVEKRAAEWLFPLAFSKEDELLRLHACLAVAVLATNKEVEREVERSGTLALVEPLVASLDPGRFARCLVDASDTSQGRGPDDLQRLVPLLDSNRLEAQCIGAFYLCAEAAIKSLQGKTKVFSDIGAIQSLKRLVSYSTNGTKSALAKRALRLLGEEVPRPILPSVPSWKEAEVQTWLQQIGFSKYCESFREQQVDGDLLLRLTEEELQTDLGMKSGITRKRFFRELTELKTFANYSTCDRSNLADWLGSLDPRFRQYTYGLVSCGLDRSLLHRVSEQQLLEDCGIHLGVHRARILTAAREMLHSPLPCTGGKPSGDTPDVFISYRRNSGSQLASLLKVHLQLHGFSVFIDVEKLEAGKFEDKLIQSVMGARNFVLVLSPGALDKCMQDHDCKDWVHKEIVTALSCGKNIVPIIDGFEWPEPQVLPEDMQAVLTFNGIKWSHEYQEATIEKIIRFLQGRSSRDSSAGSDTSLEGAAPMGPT
# [15] = target: Mitogen-activated protein kinase 7 (Homo sapiens) (UniProt Q13164); assay: ERK5 transactivation activators in reporter cells, primary screen, cell-based, HTS (AID 1508626;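 active = luciferase signal above three times the same-plate solvent-only control wells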;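 also: luciferase driven by Gal4-ERK5 fusion binding five Gal4 sites before minimal TATA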); conditions: HeLa Gal4-ERK5 transactivation, 18 h, at 5 µM, stronger effect = higher value
# Chain of Mitogen-activated protein kinase 7 (Homo sapiens) (Q13164 whole entry, looked up, the tested form may be a part): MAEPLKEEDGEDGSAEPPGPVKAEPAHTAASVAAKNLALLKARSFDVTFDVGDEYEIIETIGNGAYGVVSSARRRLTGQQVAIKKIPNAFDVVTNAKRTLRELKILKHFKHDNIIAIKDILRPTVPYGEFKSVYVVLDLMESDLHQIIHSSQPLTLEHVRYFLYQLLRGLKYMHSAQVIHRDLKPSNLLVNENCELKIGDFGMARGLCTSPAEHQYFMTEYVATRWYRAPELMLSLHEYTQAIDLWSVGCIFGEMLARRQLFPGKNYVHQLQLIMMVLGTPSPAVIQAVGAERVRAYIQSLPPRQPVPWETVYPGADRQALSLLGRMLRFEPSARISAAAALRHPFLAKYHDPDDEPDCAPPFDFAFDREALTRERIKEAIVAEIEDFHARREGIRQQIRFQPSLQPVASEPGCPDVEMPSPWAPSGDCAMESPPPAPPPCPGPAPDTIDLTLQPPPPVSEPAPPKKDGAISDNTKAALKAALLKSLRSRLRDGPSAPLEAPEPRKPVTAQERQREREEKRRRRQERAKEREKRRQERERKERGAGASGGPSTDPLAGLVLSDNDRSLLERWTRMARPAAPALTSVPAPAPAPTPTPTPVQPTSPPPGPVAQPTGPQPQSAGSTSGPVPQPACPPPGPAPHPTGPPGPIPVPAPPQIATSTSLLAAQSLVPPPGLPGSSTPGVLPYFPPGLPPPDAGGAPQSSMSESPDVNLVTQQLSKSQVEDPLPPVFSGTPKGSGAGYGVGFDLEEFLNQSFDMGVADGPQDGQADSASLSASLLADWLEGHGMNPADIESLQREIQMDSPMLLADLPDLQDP
# [16] = viability rescue of complex I mutant cybrids, primary screen, cell-based, galactose medium, ATP luminescence (AID 1645843;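 active = z-score of at least 1.8 in each of two replicates, scored against plate mean and spread of sample wells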;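 also: positive z means more ATP and so rescue of galactose-driven cybrid death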); conditions: complex I mutant cybrid cells, 72 h, stronger effect = higher value
# [17] = ICB984 medulloblastoma cell growth inhibition, synergistic combos for chromothripsis tumors, cisplatin or BGB combos (AID 1671451; call rule not given here;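 also: cells exposed for 96 hours before readout; 0% = vehicle DMSO and 100% = killing by high DMSO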); conditions: ICB984 medulloblastoma cells, drug combinations, stronger effect = higher value
# [18] = growth inhibition of DIPG glioma cells, dose response, cell-based, JHH-DIPG-1, MIPE4.0, CellTiter-Glo, qHTS (AID 1347062; cut-off not given, nearly all actives have AC50 up to about 27 µM); conditions: JHH-DIPG-1 viability, CellTiter-Glo ATP luminescence
# [19] = ovarian cancer cell viability with rucaparib, profiling panel, oncology-focused library, rucaparib conditional (AID 1508598); conditions: patient-derived ovarian cancer cells, CellTiter-Glo viability, 144 h, stronger effect = lower value
# [20] = measured here: epithelial PC-3E GFP cell survival
# [21] = measured here: mesenchymal TEM4-18 mCherry cell survival
# [22] = stronger effect = lower value, cell number ratio, induced over uninduced
# [23] = measured here: relative caspase fold change +Dox/-Dox
# [24] = measured here: total cells with miR-34 induction, stronger effect = lower value
# [25] = measured here: total cells without miR-34 induction
# [26] = MELAS cybrid survival, CellTiter-Glo 48 h, stronger effect = higher value
# [27] = Rieske KO mouse fibroblast survival, CellTiter-Glo 72 h
structure (smiles),measurement,setting,value
CCn1nc(C(=O)O)c(=O)c2cc3c(cc21)OCO3,inhibition,[1],20.5%
same,score,[2],0.7
same,rescue above control,[3],3.16
same,cytochrome c release ratio,[4],0.93
same,inhibition of aggregation,[5],18.2%
same,glutamate uptake change,[6],-5.25%
same,inclusion score,[7],2
same,aggregation suppression score,[8],0.697
same,parasite load remaining,[9],87.3% (inactive) and 66.8% (inactive)
same,viability,[9],99.6% and 76.9% and 91.7%
same,inhibition,[10],6.67% (inactive)
same,red/green cell ratio (normalised),[11],1.25 (inactive)
same,normalised cell number,[11]; [20],1.11
same,normalised cell number,[11]; [21],1.38
same,fold change,[12]; [22],0.983 (inactive) and 0.931 (inactive) and 0.893 (inactive)
same,fold change,[12]; [23],1.81 and 0.999 and 1.16
same,cell count,[12]; [24],10100 and 8650 and 10900
same,cell count,[12]; [25],10300 and 9290 and 12200
same,z-score,[13]; [26],-0.474 (inactive)
same,z-score,[13]; [27],-0.663
same,remaining NAD,[14],10 nM (inactive)
same,luciferase signal,[15],32 AU (inactive)
same,z-score,[16],0.215 (inactive)
same,inhibition,"[17]; BGB IC20 combo, at 0.005 µM",-15.8%
same,inhibition,"[17]; BGB IC40 combo, at 0.005 µM",-16.7%
same,inhibition,"[17]; BGB IC40 combo, at 0.05 µM",-9.96%
same,inhibition,[17]; at 0.5 µM,-5.52% (inactive)
same,inhibition,"[17]; cisplatin combo, at 0.05 µM",-9.96%
same,inhibition,"[17]; cisplatin combo, at 0.5 µM",-1.52%
same,inhibition,"[17]; cisplatin combo, at 5 µM",-43.4%
same,inhibition,"[17]; measured here: 5 uM single agent, at 5 µM",-20.7%
C1CCc2nnnn2CC1,parasite load remaining,[9],23.8% (inactive) and 86.6% (inactive) and 79.3% (inactive)
same,viability,[9],50.2% and 91.9% and 103%
same,inhibition,[10],10.8% (inactive)
same,red/green cell ratio (normalised),[11],1.25 (inactive)
same,normalised cell number,[11]; [20],1.11
same,normalised cell number,[11]; [21],1.38
same,z-score,[13]; [26],-0.00315 (inactive)
same,z-score,[13]; [27],-0.232
same,remaining NAD,[14],10 nM (inactive)
same,luciferase signal,[15],96 AU (inactive)
same,z-score,[16],0.7 (inactive) and 0.6 (inactive)
O=C(CCc1ccc(O)cc1)c1c(O)cc(O)cc1O,inhibition,[10],4.36% (inactive)
same,red/green cell ratio (normalised),[11],1.14 (inactive)
same,normalised cell number,[11]; [20],0.95
same,normalised cell number,[11]; [21],1.08
same,outcome,[18],inactive
same,fold change,[12]; [22],1 (inactive) and 0.951 (inactive)
same,fold change,[12]; [23],1.21 and 0.641
same,cell count,[12]; [24],10100 and 9910
same,cell count,[12]; [25],10100 and 10400
same,z-score,[13]; [26],-0.355 (inactive)
same,z-score,[13]; [27],0.489
same,viability,"[19]; at 0.000305 µM, OCI-C5x cells, with rucaparib 10 µM, 100% = cells with rucaparib alone",108% (inactive)
same,viability,"[19]; at 0.000305 µM, OCI-C5x cells, without rucaparib",119% (inactive)
same,viability,"[19]; at 0.000305 µM, OCI-P5x cells, with rucaparib 20 µM, 100% = cells with rucaparib alone",96.8% (active)
same,viability,"[19]; at 0.000305 µM, OCI-P5x cells, without rucaparib",97% (active)
same,viability,"[19]; at 0.00122 µM, OCI-C5x cells, with rucaparib 10 µM, 100% = cells with rucaparib alone",115% (inactive)
same,viability,"[19]; at 0.00122 µM, OCI-C5x cells, without rucaparib",108% (inactive)
same,viability,"[19]; at 0.00122 µM, OCI-P5x cells, with rucaparib 20 µM, 100% = cells with rucaparib alone",95.8% (active)
same,viability,"[19]; at 0.00122 µM, OCI-P5x cells, without rucaparib",99.2% (active)
same,viability,"[19]; at 0.00488 µM, OCI-C5x cells, with rucaparib 10 µM, 100% = cells with rucaparib alone",122% (inactive)
same,viability,"[19]; at 0.00488 µM, OCI-C5x cells, without rucaparib",115% (inactive)
same,viability,"[19]; at 0.00488 µM, OCI-P5x cells, with rucaparib 20 µM, 100% = cells with rucaparib alone",103% (inactive)
same,viability,"[19]; at 0.00488 µM, OCI-P5x cells, without rucaparib",104% (inactive)
same,viability,"[19]; at 0.0195 µM, OCI-C5x cells, with rucaparib 10 µM, 100% = cells with rucaparib alone",110% (inactive)
same,viability,"[19]; at 0.0195 µM, OCI-C5x cells, without rucaparib",123% (inactive)
same,viability,"[19]; at 0.0195 µM, OCI-P5x cells, with rucaparib 20 µM, 100% = cells with rucaparib alone",104% (inactive)
same,viability,"[19]; at 0.0195 µM, OCI-P5x cells, without rucaparib",110% (inactive)
same,viability,"[19]; at 0.0781 µM, OCI-C5x cells, with rucaparib 10 µM, 100% = cells with rucaparib alone",116% (inactive)
same,viability,"[19]; at 0.0781 µM, OCI-C5x cells, without rucaparib",121% (inactive)
same,viability,"[19]; at 0.0781 µM, OCI-P5x cells, with rucaparib 20 µM, 100% = cells with rucaparib alone",104% (inactive)
same,viability,"[19]; at 0.0781 µM, OCI-P5x cells, without rucaparib",109% (inactive)
same,viability,"[19]; at 0.313 µM, OCI-C5x cells, with rucaparib 10 µM, 100% = cells with rucaparib alone",115% (inactive)
same,viability,"[19]; at 0.313 µM, OCI-C5x cells, without rucaparib",117% (inactive)
same,viability,"[19]; at 0.313 µM, OCI-P5x cells, with rucaparib 20 µM, 100% = cells with rucaparib alone",109% (inactive)
same,viability,"[19]; at 0.313 µM, OCI-P5x cells, without rucaparib",113% (inactive)
same,viability,"[19]; at 1.25 µM, OCI-C5x cells, with rucaparib 10 µM, 100% = cells with rucaparib alone",105% (inactive)
same,viability,"[19]; at 1.25 µM, OCI-C5x cells, without rucaparib",125% (inactive)
same,viability,"[19]; at 1.25 µM, OCI-P5x cells, with rucaparib 20 µM, 100% = cells with rucaparib alone",97.8% (active)
same,viability,"[19]; at 1.25 µM, OCI-P5x cells, without rucaparib",110% (inactive)
same,viability,"[19]; at 5 µM, OCI-C5x cells, with rucaparib 10 µM, 100% = cells with rucaparib alone",109% (inactive)
same,viability,"[19]; at 5 µM, OCI-C5x cells, without rucaparib",132% (inactive)
same,viability,"[19]; at 5 µM, OCI-P5x cells, with rucaparib 20 µM, 100% = cells with rucaparib alone",108% (inactive)
same,viability,"[19]; at 5 µM, OCI-P5x cells, without rucaparib",111% (inactive)
same,luciferase signal,[15],60 AU (inactive)
same,z-score,[16],1.71 (inactive)
